Assay results as given in article PMC3218832.

What was measured:
Assay in all cases: protein binding microarray; high values mean tight binding
Conditions in all cases: dsDNA, one strand shown
RELARELA (p65 homodimer) = RELARELA (p65 homodimer) (Homo sapiens, UniProt Q04206 1-307)
p50p50 homodimer = p50p50 homodimer (Homo sapiens, UniProt P19838 7-356)
p52p52 homodimer = biological target: T1, p52p52 homodimer (Homo sapiens, UniProt Q00653 4-332)
T1 sequence: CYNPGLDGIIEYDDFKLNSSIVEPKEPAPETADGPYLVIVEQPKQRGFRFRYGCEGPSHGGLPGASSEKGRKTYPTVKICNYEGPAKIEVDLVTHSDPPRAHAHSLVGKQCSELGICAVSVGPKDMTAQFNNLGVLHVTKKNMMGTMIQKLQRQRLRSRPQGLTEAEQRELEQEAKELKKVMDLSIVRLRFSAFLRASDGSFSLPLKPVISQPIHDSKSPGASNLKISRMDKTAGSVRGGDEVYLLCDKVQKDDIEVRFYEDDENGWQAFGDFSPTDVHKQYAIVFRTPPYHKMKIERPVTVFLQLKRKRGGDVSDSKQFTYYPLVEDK

[1] = biological target: RELA (p65) subunit of heterodimer;p50 subunit (Homo sapiens;Homo sapiens, UniProt Q04206;P19838 1-307;7-356)
Chain of RELA (p65) subunit of heterodimer;p50 subunit (Q04206 1-307, chain 1 of 2): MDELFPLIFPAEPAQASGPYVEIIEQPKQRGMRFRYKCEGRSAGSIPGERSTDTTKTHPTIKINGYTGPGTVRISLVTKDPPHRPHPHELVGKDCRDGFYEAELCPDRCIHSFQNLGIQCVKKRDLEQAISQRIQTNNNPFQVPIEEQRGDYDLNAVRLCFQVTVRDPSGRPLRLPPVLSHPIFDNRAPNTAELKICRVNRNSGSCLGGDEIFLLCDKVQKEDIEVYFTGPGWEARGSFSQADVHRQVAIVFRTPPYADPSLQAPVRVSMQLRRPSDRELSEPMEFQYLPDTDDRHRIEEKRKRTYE
Chain of RELA (p65) subunit of heterodimer;p50 subunit (P19838 7-356, chain 2 of 2): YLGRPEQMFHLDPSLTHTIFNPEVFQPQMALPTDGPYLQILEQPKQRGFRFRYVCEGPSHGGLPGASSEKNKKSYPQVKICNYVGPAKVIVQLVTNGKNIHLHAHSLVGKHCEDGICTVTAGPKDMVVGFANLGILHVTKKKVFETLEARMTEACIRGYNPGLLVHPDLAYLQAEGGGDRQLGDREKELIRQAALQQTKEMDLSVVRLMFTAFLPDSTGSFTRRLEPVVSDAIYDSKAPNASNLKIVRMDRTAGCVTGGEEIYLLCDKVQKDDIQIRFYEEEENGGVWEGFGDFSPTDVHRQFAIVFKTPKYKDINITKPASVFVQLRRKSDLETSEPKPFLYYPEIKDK

[2] = biological target: RELA (p65) subunit of heterodimer;p52 subunit (Homo sapiens;Homo sapiens, UniProt Q04206;Q00653 1-307;4-332)
RELB subunit;p50 subunit = RELB subunit;p50 subunit (Homo sapiens;Homo sapiens, UniProt Q01201;P19838 120-401;7-356)
RELB subunit;p52 subunit = biological target: T2, RELB subunit;p52 subunit (Homo sapiens;Homo sapiens, UniProt Q01201;Q00653 120-401;4-332)
T2 sequence 1: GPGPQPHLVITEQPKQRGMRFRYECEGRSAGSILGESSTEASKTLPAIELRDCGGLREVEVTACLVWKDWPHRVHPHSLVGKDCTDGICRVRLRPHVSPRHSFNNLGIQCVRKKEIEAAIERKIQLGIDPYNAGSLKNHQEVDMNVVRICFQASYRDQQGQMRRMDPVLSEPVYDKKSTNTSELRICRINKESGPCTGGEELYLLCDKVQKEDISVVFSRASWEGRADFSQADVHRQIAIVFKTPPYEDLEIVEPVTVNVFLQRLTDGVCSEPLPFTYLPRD
T2 sequence 2: T1 sequence

[3] = biological target: C-Rel subunit;p50 subunit (Homo sapiens;Homo sapiens, UniProt Q04864;P19838 1-285;7-356)
[4] = biological target: T3, C-Rel subunit;p52 subunit (Homo sapiens;Homo sapiens, UniProt Q04864;Q00653 1-285;4-332)
T3 sequence 1: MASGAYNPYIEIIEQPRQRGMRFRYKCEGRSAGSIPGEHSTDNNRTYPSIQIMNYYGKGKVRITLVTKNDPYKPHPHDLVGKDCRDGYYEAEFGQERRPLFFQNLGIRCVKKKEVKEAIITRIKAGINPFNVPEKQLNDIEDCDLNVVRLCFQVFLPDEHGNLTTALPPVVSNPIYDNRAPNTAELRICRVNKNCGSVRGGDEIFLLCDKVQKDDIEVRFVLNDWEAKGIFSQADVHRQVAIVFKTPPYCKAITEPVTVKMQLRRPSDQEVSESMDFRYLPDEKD
T3 sequence 2: T1 sequence

Chain of p50p50 homodimer (P19838 7-356): as the sequence (P19838 7-356, chain 2 of 2) above
Chain of RELARELA (p65 homodimer) (Q04206 1-307): as the sequence (Q04206 1-307, chain 1 of 2) above

Sequence	binding signal (RELARELA (p65 homodimer)) [z-score]	binding signal (p50p50 homodimer) [z-score]	binding signal (p52p52 homodimer) [z-score]	binding signal [1] [z-score]	binding signal [2] [z-score]	binding signal (RELB subunit;p50 subunit) [z-score]	binding signal (RELB subunit;p52 subunit) [z-score]	binding signal [3] [z-score]	binding signal [4] [z-score]
CGAGATTTCCC	1.93	0.975	0.882	1.43	1.06	0.804	0.926	1.31	0.887
GAGAATACCCC	0.964	1.14	0.914	1.24	1.18	1.05	1.31	1.03	0.996
CGATTTCCCCT	1.73	1.66	2.21	2.26	1.96	2.39	2.23	1.83	1.81
CGGGAACTCCT	1.67	0.314	0.181	0.357	0.17	-0.0239	0.0296	0.188	0.424
GAGGAGCTCCT	-0.566	-1.81	-0.78	-1.13	-0.927	-1.05	-1.06	-1.73	-0.927
CAAGGTTCCCC	0.544	1.15	1.29	1.68	1.31	1.5	1.58	1.36	1.06
GAGATCCTCCC	-0.414	-0.604	-0.376	-0.425	-0.539	-0.422	-0.686	-0.717	-0.442
GGAGGCGCCCC	-0.259	-0.0933	-0.0824	-0.062	0.0158	0	0.214	-0.156	-0.0409
GGGGGGCCCCT	0.434	0.995	1.67	1.67	1.86	1.23	1.45	1.22	1.71
CGAGGTGCCCT	-0.746	-1.52	-0.61	-0.798	-0.84	-0.973	-0.87	-1.16	-0.789
GAGTTTCTCCT	-0.323	-1.49	-0.546	-0.596	-0.78	-0.911	-0.855	-0.907	-0.692
CGGTGGTTCCT	0.0744	0.731	1.05	0.41	0.701	0.293	0.552	-0.0201	0.719
CAATACATCCC	-0.0719	-0.836	-0.518	-0.774	-0.7	-0.646	-0.575	-0.971	-0.69
AGGATTGTCCT	0.256	-1.5	-0.541	-0.736	-0.766	-0.86	-0.821	-1.01	-0.483
AGGAGCCCCCT	-0.528	1.32	0.61	1.07	0.992	1.2	1.26	1.02	0.757
CGAGGGCCCCC	-0.934	0.101	-0.0825	0.0405	-0.0107	0.199	0.202	-0.0359	0.137
AGAAGGGTCCC	-0.591	-0.215	0.0384	-0.173	-0.123	-0.00663	-0.0866	-0.405	-0.315
GAAATTGCCCT	0.612	-0.312	-0.333	0.0283	-0.203	-0.547	-0.476	0.175	-0.0915
GGGTGCTCCCT	-0.519	0.136	0.0774	-0.166	0.115	-0.21	-0.168	-0.0364	0.178
CGAGAATCCCT	-0.154	0.393	0.327	0.25	0.284	0.305	0.573	0.277	0.32
GGGTGAATCCT	0.03	0.0518	0.368	-0.186	0.102	-0.241	-0.135	-0.176	-0.138
GAGTATCCCCT	0.0376	1.26	1.26	1.29	1.26	1.28	1.35	0.928	0.943
GAAGGTCTCCT	-0.533	-2.58	-0.69	-0.982	-0.897	-1.22	-1.02	-1.58	-0.76
CAGTAGACCCC	-0.444	-0.398	-0.423	-0.397	-0.485	-0.472	-0.384	-0.501	-0.439
GAATTCCTCCC	0.897	-0.0187	-0.00969	0.17	0.0178	-0.14	-0.0714	0.325	0.177
CAAATTCCCCC	2.31	1.64	2.63	2.41	2.32	2.69	2.35	1.89	2.65
GGAAATTTCCT	3.45	0.318	0.15	1.83	1.22	0.0518	0.485	0.9	1.42
GGGTACTCCCC	1.34	0.682	3.13	1.82	2.75	1.95	1.96	1.45	2.17
AAGAATTTCCT	1.63	-0.591	-0.35	-0.206	-0.329	-0.672	-0.375	0.0204	-0.227
